From PubChem BioAssay
Only some compounds are listed: those with a hit (about 17% of all), similar ones and a draw of the others.
HepG2 tox = kills HepG2 cells in TGF-b inhibitor counter-screen; HepG2 CAGA-GFP viability, ATP luminescence, 18 h; Potency, µM (series often up to 46.1 µM), actives largely listed as cytotoxic; hit rate 0.76% among 410,000; AID 588856
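CellTiter-Glo luminescence gave cytotoxicity after 18 hours at 37 degrees C. The cells were HepG2 CAGA-GFP in 1% FBS DMEM, stimulated with 500 pg/mL TGF-beta after compound addition. %Activity was normalised to no-cell wells (complete cell-killing) and DMSO (no toxicity), and curves were fitted and classified.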
DT40 TDP1 no CPT = qHTS for Inhibitors of human tyrosyl-DNA phosphodiesterase 1 (TDP1): qHTS in cells in absence of CPT; Potency, µM (doses to about 46.2 µM), most hits filed as inhibitors; hit rate 15% among 420,000; AID 686978, 2013; DT40 Tdp1-/- hTDP1 cells, no CPT, ATP luminescence, 48 h; note: nearly all actives have a fitted effect of over 55% in size
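Luminescent ATP content (CellTiter-Glo) served as the growth readout. Knockout chicken DT40 cells expressing human TDP1 were exposed to compounds without camptothecin for a minimum 48 hr at 37 °C.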
HT1080 IDH1KD tx = HT-1080 IDH1 knockdown cell toxicity (counter line); HT-1080 IDH1 knockdown viability, ATP luminescence, 48 h; Potency, µM (doses to about 46.1 µM), most hits filed as cytotoxic; hit rate 2% among 360,000
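In this qHTS, HT-1080 cells depleted of IDH1 are exposed for 48 h at 37 °C to compound titrations. Toxicity is scored from CellTiter-Glo luminescence, with DMSO as full viability and medium alone as none.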
HT1080NT lethal = kills 2HG-producing HT-1080-NT fibrosarcoma cells; Potency, µM (titrated, usually from 46.1 µM), usual class: cytotoxic; AID 686970; HT-1080-NT fibrosarcoma viability, CellTiter-Glo ATP luminescence, 48 h; hit rate 1.6% among 360,000;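 note: NT is the 2HG producing partner of a matched IDH1 knockdown line; nearly all actives have a fitted effect of over 55% in size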
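Luminescent CellTiter-Glo readout after 48 hours of compound exposure at 37 degrees C defined viability of HT-1080-NT cells. Activity was normalized to DMSO wells and cell-free media wells; concentration-response curves were fitted and assigned curve classes.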
TDP1 cell CPT = growth inhibition of DT40 Tdp1-/-;hTDP1 cells with camptothecin (screen for TDP1 inhibitors) | chicken DT40 Tdp1-/-;hTDP1 cells + 20 nM CPT, ATP luminescence, 48 h | hit rate 12% among 420,000 | Potency, µM (titrated, usually from 46.2 µM), usual class: inhibitors; note: nearly all actives have a fitted effect of over 55% in size
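Chicken DT40 Tdp1-/- cells stably complemented with human TDP1 were seeded at 400 cells/well in medium containing 20 nM camptothecin, exposed to pin-transferred compounds, and grown at 37 °C for at least 48 hr. Viability was read as ATP luminescence.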
TGFb inhibitor = blocks TGF-b signaling | Potency, µM (titrated, usually from 46.1 µM), hits mostly inhibitors | HepG2 CAGA-GFP TGF-b/SMAD3 reporter, GFP fluorescence, 18 h; TGF-beta stimulated, 500 pg/mL final | hit rate 1.2% among 410,000; note: nearly all actives have a fitted effect of over 65% in size
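Read-out: total well GFP (ex488/em500-530) summed from mean per-cell fluorescence. Cells: HEPG2 CAGA-GFP, 1% FBS DMEM, 18 h at 37 degrees C with 500 pg/mL final TGF-beta. Unstimulated wells served as the full-inhibition control; stimulated DMSO wells = 0%.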
Large screens that a line does not name were inactive. Calls come from the whole dose curve; as a rule, active = well fitted curve in the direction sought with a large enough effect; inconclusive = small, poorly fitted or top-dose-only effect, or another doubt; inactive = no such curve, though single readings can be large; an effect the other way counts as inactive or inconclusive.

COc1ccc(C(C(=O)NC2CCCCC2)N(C(=O)c2ccccn2)c2cccnc2)cc1 (centres undefined)	none
CC(C)(C)c1ccc(-c2cc(C(=O)NNC(=O)Nc3ccccc3)c3ccccc3n2)cc1	DT40 TDP1 no CPT 20.6µM, HT1080 IDH1KD tx inconclusive, HT1080NT lethal inconclusive, TDP1 cell CPT inconclusive
COc1cc(C(=O)Nc2ccc(Cl)c([N+](=O)[O-])c2)cc(OC)c1OC	HT1080 IDH1KD tx inconclusive
O=C(Nc1nc2cc(Cl)ccc2s1)C1CCCN(S(=O)(=O)c2cccc3cccnc23)C1 (centres undefined)	DT40 TDP1 no CPT 16µM, HT1080 IDH1KD tx inconclusive, TDP1 cell CPT 21µM, TGFb inhibitor inconclusive
CCCS(=O)(=O)NC(=O)C1(C)CCCN(C(=O)c2ccccc2Br)C1 (centres undefined)	none
Cc1cc(=O)[nH]c(SCC(=O)Nc2cccc(S(=O)(=O)N3CCOCC3)c2)n1	none
CCOc1ccccc1CNC(=O)c1ccc(NC(=O)C2=CSCCO2)cc1	DT40 TDP1 no CPT 23µM, TDP1 cell CPT inconclusive
Cc1cc(C)c(/C=C/c2onc(C)c2S(=O)(=O)N2CCC(C(=O)N(C)Cc3ccccc3)CC2)c(C)c1	DT40 TDP1 no CPT inconclusive, TDP1 cell CPT inconclusive, TGFb inhibitor inconclusive (no result: HT1080 IDH1KD tx, HT1080NT lethal)
O=C(NCC(c1cccs1)S(=O)(=O)c1cccs1)c1ccc(Cl)cc1 (centres undefined)	DT40 TDP1 no CPT 18.4µM, TDP1 cell CPT inconclusive (no result: HT1080 IDH1KD tx, HT1080NT lethal)
COc1cc(-c2cc(OC)c3c(C)oc(C)c3c(=O)c2)ccc1OC(=O)c1ccccc1F	DT40 TDP1 no CPT 21µM, TDP1 cell CPT 8.2µM, TGFb inhibitor inconclusive (no result: HT1080 IDH1KD tx, HT1080NT lethal)
CCOc1ccccc1NC(=S)Nc1ccc(S(N)(=O)=O)cc1	none
CCOc1ccc(NC(=O)Cn2nnc(C(=O)NCCc3ccccc3)c2N)cc1	none (no result: HT1080 IDH1KD tx, HT1080NT lethal)
COc1ccc(Cc2nc3ccc(C(=O)NCCCSC)cc3o2)cc1OC	DT40 TDP1 no CPT inconclusive, TDP1 cell CPT inconclusive
COc1ccccc1C(=O)NNC(=O)c1ccc(Br)o1	none
Cn1nnnc1Sc1ncnc2scc(-c3ccc([N+](=O)[O-])cc3)c12	TGFb inhibitor 13µM (no result: DT40 TDP1 no CPT, HT1080 IDH1KD tx, HT1080NT lethal, TDP1 cell CPT)
CC(=O)Nc1ccc(C(=O)N2CCOCC2c2cc(C(=O)NCc3ccccc3)no2)cc1 (centres undefined)	none
CN(C(=O)c1cccc(NC(=O)Cc2ccc(NC(=O)C3CCCN(C(=O)C4CC4)C3)cc2)c1)C1CCCCC1 (centres undefined)	none
C=CCc1cccc(/C=N/NC(=O)C(C)Nc2cccc(C)c2)c1O (centres undefined)	DT40 TDP1 no CPT 2.9µM, HT1080 IDH1KD tx inconclusive, HT1080NT lethal inconclusive, TDP1 cell CPT 4.1µM, TGFb inhibitor inconclusive
O=[N+]([O-])c1cc(C(F)(F)F)ccc1Sc1ccc2ccccc2n1	none
Cc1nn(Cc2ccc(Cl)c(Cl)c2)c(C)c1NC(=O)c1sc2ccccc2c1Cl	DT40 TDP1 no CPT 15µM, HT1080 IDH1KD tx inconclusive, TDP1 cell CPT inconclusive, TGFb inhibitor inconclusive
CCc1nn(CC(=O)NCCCN2CCc3ccccc3C2)c(=O)c2cc3sccc3n12	DT40 TDP1 no CPT inconclusive, TDP1 cell CPT 23µM
COc1ccccc1N1CCN(C(=O)c2oc3c(c2C)C(=O)CC(C)(C)C3)CC1	DT40 TDP1 no CPT 6.5µM, TDP1 cell CPT 15µM
O=C(c1cc(-c2ccncc2)nc2ccccc12)N1CCN(c2ccccn2)CC1	DT40 TDP1 no CPT 11.2µM, HT1080 IDH1KD tx 5.62µM, HT1080NT lethal 7.94µM, TDP1 cell CPT 8.91µM
Cc1cccc(C)c1NC(=O)C[n+]1cc(-c2ccccc2)n2c1CCC2	none
COc1ccc(Nc2nc(N)nc(CCl)n2)cc1	DT40 TDP1 no CPT inconclusive, HT1080 IDH1KD tx 23µM, HT1080NT lethal 1.5µM, TDP1 cell CPT 23µM
CCS(=O)(=O)c1ccc(N=Nc2ccc(O)c3ncccc23)c(OC)c1	DT40 TDP1 no CPT 1.3µM, HT1080 IDH1KD tx 5.2µM, HT1080NT lethal 1.5µM, TDP1 cell CPT 1.8µM, TGFb inhibitor inconclusive
Cc1ccc(NC(=O)CSC2=NCCN2)cc1	DT40 TDP1 no CPT 18µM, TDP1 cell CPT 23µM
